Assay in all cases: PBM binding z-score (relative to random genomic background probes); higher = stronger binding; sequences stand for … in GC…GCGATTGACAGCGTAGAATGAAGG
Assay [1] deals with RARb homodimer (NR concentration 270 nM). In outline: (§1)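 Antibodies against each partner of ligand-free nuclear receptor dimers (one per run) detected binding on custom Agilent 4×180K protein-binding microarrays after 1 h incubation. The double-stranded probes had 34-nt variable regions carrying direct-repeat seeds, single-nucleotide variants, half-site ablations and random human genomic background sequences. Binding z-scores, from regression-normalized fluorescence, use the random background probes as reference.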

The subject of assay [2] is RARg:RXRa (NR concentration 270 nM, RXRa partner concentration 90 nM). In outline:
as §1

In assay [3] the test system is RARg homodimer (NR concentration 270 nM). In outline:
as §1

Assay [4] relates to RXRa DBDmut IVT, anti-RXR (DBD mutation: RXRa K156A/R161A, NR concentration 90 nM). A digest of the protocol:
as §1

Assay [5] has as its system RXRa homodimer (NR concentration 180 nM). A digest of the protocol: as §1
The test system of assay [6] is THRa:RXRa (NR concentration 90 nM, RXRa partner concentration 90 nM). In outline:
as §1

Assay [7] has as its system THRa homodimer (NR concentration 90 nM). In outline:
as §1

Assay [8] has as its system VDR:RXRa (NR concentration 270 nM, RXRa partner concentration 90 nM). A digest of the protocol: as §1
The test system of assay [9] is VDR homodimer (NR concentration 270 nM). A digest of the protocol: as §1

Consider ACTAGCAGGCCGAGGGTCACTCAAGATTAGTCCG, for which the PBM binding z-score in assay [1] was 2.43; in [2], 2.41; in assay [3], 2.14; in assay [4] it was 0.267; in [5], 2.49; in [6], 1.91. For the same sequence, the PBM binding z-score in assay [7] is -0.126; in assay [8], 1.52; in assay [9], 0.527.
GCTATTAGTTGAAAGGGCAGCCGAATGATTCTCG: the PBM binding z-score in assay [1] is 1.51; in assay [2], 0.552; in [3], 0.863; in assay [4] it was 0.695; in [5] it was 0.636; in assay [6], -0.12. In addition, the PBM binding z-score is -0.775 in [7], 0.0527 in [8] and -0.507 in assay [9].
Take CAAACTAGGTCACAGAGGTCAAAGTCCGTGCGTA: the PBM binding z-score in assay [1] stood at 5.8; in [2], 7.58; in assay [3], 7.69; in assay [4], 3.5; in [5], 8.16; in assay [6] it was 4.79. Besides, the results for the PBM binding z-score in assay [7] and in assay [9] were 3.15 and 7.24, respectively.
Consider ATATGTAAGTTATCGGGTCATTCAGTTTGCGCAT, for which the PBM binding z-score in assay [1] was 2.48; in [2], 2.12; in [3], 1.48; in assay [4], 1.61; in assay [5], 2.59; in assay [6], 3.24. Also, the PBM binding z-score in assay [7] was 2.84; in [8] it was 4.93; in assay [9], 3.74.
For GCGACTGGGGCATCAGCAGGTTACCATAACTTAA, the PBM binding z-score is 0.856 in [1]; 0.955 in [2]; 0.455 in assay [3]; -0.108 in assay [4]; 0.462 in [5]; 1.09 in assay [6]. In addition, the values for the PBM binding z-score in [7] and in assay [9] were -0.0496 and -0.398, respectively.
Take CTCGAAAGGTCGGTTGAGGTGAGTACACGGATAA: the PBM binding z-score in assay [1] worked out at 2.53; in [2], 2.89; in assay [3], 2.79; in assay [4] it was 0.908; in assay [5], 2.34; in [6] it was 5.21. For the same sequence, the PBM binding z-score came to 1.47 in assay [7], 2.84 in assay [8] and 1.71 in assay [9].
As for TCGAGCAGGTTAGTCGGGGCATTCAGCCAACATA, the PBM binding z-score in [1] is 0.497; in assay [2], -0.142; in assay [3], -0.25; in assay [4], -0.118; in assay [5], -0.199; in [6] it was 1.21. Moreover, the PBM binding z-score in assay [7] is -0.236; in assay [9], 0.432.
In the case of TGAATGGGGTTATAAGATCAGGGAACGTTGCAAA, the PBM binding z-score in assay [1] came to 1.49; in assay [2], 2.3; in [3], 0.965; in assay [4] it was 1.6; in assay [5], 3.95; in assay [6], 2.45. Moreover, the PBM binding z-score in assay [7] was 1; in assay [8] it was 2.58; in [9] it was 1.23.
For TCTCGTAGGACACGAAAGGTCAGAGCTCGACATC, the PBM binding z-score is 4.53 in [1]; 4.69 in assay [2]; 5.29 in [3]; 1.16 in [4]; 4.44 in [5]; 3.28 in [6]. For the same sequence, the values for the PBM binding z-score in assay [7], in [8] and in assay [9] were 0.778, 3.09 and 0.852, respectively.
Take CGTCCAAGGTCAAGGTCAGTGTAAGAGACTCGAA: the PBM binding z-score was 4.82 in assay [1]; 6.56 in assay [2]; 7.36 in [3]; 3.69 in assay [4]; 6.28 in [5]; 4.39 in [6]. Further, the PBM binding z-score worked out at 3.57 in assay [7], 4.67 in [8] and 3.32 in [9].
Consider ATACCAAGGTGATCGTGAGGTCGTTGGTACTAAC, for which the PBM binding z-score in assay [1] came to 1.55; in assay [2], 2.1; in [3], 0.722; in assay [4] it was 0.424; in assay [5] it was 1.5; in assay [6], 3.39. In addition, the PBM binding z-score amounted to 2.22 in assay [7], 3.09 in [8] and 2.96 in assay [9].
For TAGGCTAGGTCATGGGCCAGTATACCACGCGAAC, the PBM binding z-score is 2.94 in [1]; 4.33 in [2]; 4.94 in assay [3]; 0.455 in assay [4]; 3.29 in assay [5]; 3.11 in assay [6]. For the same sequence, the PBM binding z-score in assay [7] came out at 1.2; in [9], 0.234.
For ACTAATAGTTGACTTAGGGCAACCGATACGACGC, the PBM binding z-score amounted to 0.958 in [1]; 0.412 in [2]; 0.996 in assay [3]; 0.674 in [4]; 0.408 in assay [5]; 1.6 in assay [6]. Further, the PBM binding z-score in assay [7] was determined as 0.383; in assay [8], 0.357; in assay [9] it was 0.15.
Turning to TCTAGTTGGTCACGGAGGTTACACACGACGGGTA, the PBM binding z-score in assay [1] came to 2.39; in assay [2], 2.29; in assay [3], 2.43; in assay [4], 0.609; in assay [5], 2.16; in [6], 1.71. Also, the PBM binding z-score in assay [7] worked out at 0.725; in assay [8], 3.16; in assay [9], 0.629.
As for ACTCGGAGGACAAAGGCCAGAGCTACGCCAGTGA, the PBM binding z-score in assay [1] was 0.873; in assay [2] it was 0.907; in [3] it was 1.26; in [4] it was 0.472; in assay [5] it was -0.212; in assay [6], 0.389. The PBM binding z-score in assay [7] was -0.475; in [9], -0.537.
In the case of GGAACGAGGACATTCGAGTTGATAGCATGGCGAT, the PBM binding z-score in assay [1] is -0.261; in [2] it was 0.285; in [3], 0.773; in [4], 2.25; in [5], 0.11; in [6], 2.2. The results for the PBM binding z-score in assay [7] and in assay [9] were 0.823 and 1.65, respectively.

These data come from the supplement of paper PMC6555819.
